# Data: PubChem BioAssay (EPA / NIEHS)
# Active and inactive are the calls of the source. The calls were made as follows: active = hit-call score of the fitted dose curve at least 0.9, where 1 is the maximum; inactive = score below 0.9.
# How the values were obtained:
# [1] = ATG_GLI_CIS: Attagene CIS-FACTORIAL HepG2 Assay for human Zinc Finger Protein GLI1 (AID 2282945); settings: HepG2, Attagene cis-factorial reporter mRNA, GLI element; actives raise or lower the signal
# Outline: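 Bidirectional curve fits relative to DMSO, using reporter mRNA levels from RT-PCR plus capillary electrophoresis. Cells were HepG2 transiently carrying cis-regulated reporter constructs, harvested 24 h after dosing.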
# [2] = biological target: Bile acid receptor (Homo sapiens) (UniProt Q96RI1); assay: ATG_IR1_CIS: Attagene CIS-FACTORIAL HepG2 Assay for human Nuclear Receptor Subfamily 1 Group H Member 4 (NR1H4), IR1 submotif (AID 2282946); settings: IR1 reporter transcription, actives raise or lower the signal
# Outline: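 HepG2 cells transiently transfected with multiplexed cis-element reporter units read endogenous transcription factor activity. After 24 h compound exposure, reporter mRNA was quantified by RT-PCR, fluorescent labelling, HpaI digestion and capillary electrophoresis; bidirectional fitting versus DMSO baseline.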
# [3] = ATG_GRE_CIS: Attagene CIS-FACTORIAL HepG2 Assay for human Glucocorticoid Response Elements (GRE) (AID 2282947); settings: HepG2 GRE cis-reporter, Attagene multiplex mRNA; actives raise or lower the signal
# Outline: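 Reporter transcripts read by RT-PCR with capillary electrophoresis fluorescence after a 24 h chemical exposure of HepG2 cells transiently transfected with multiple cis-element reporter units. Gain or loss fitted against DMSO.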
# [4] = ATG_ISRE_CIS: Attagene CIS-FACTORIAL HepG2 Assay for human Interferon Regulatory Factor 1 (IRF1) binding to an Interferon-Stimulated Response Element (ISRE) (AID 2282948); settings: HepG2 ISRE cis-reporter (Attagene), mRNA transcription readout; actives raise or lower the signal
# Outline: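 Uses HepG2 liver cells transfected with cis-regulated reporters and measures mRNA 24 h post-dosing through RT-PCR, primer-extension labelling and capillary electrophoresis, with DMSO as negative control.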
# [5] = ATG_M_32_CIS: Attagene CIS-FACTORIAL HepG2 Assay for M32 Transcription Factor (Internal Marker) (AID 2282949); settings: HepG2 Attagene cis-factorial M32 reporter, mRNA; actives raise or lower the signal;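 also: background control marker of the multiplexed CIS panel rather than a real target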
# Outline: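 HepG2 human liver cells transiently transfected with cis-promoter-driven multiple reporter transcription units, dosed 24 h. Reporter mRNA quantified by RT-PCR, FAM-labelled primer extension, HpaI digest and capillary electrophoresis; bidirectional fit versus DMSO baseline.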
# [6] = ATG_M_06_CIS: Attagene CIS-FACTORIAL HepG2 Assay for M06 Transcription Factor (Internal Marker) (AID 2282950); settings: HepG2 Attagene CIS-FACTORIAL M06 internal marker reporter; actives raise or lower the signal
# Outline: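 Measured 24 h post-dosing in transiently transfected HepG2 cells, this internal-marker endpoint reports reporter mRNA via RT-PCR with fluorescent primer extension and capillary electrophoresis. DMSO served as negative control and baseline for bidirectional fitting.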
# [7] = biological target: Hypoxia-inducible factor 1-alpha (Homo sapiens) (UniProt Q16665); assay: ATG_HIF1a_CIS: Attagene CIS-FACTORIAL HepG2 Assay for human Hypoxia Inducible Factor 1 (HIF1A) (AID 2282951); settings: HepG2 Attagene cis-factorial HIF1a reporter transcription; actives raise or lower the signal
# Outline: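 Dosed 24 h, transfected HepG2 cells yielded total RNA whose reporter transcripts were RT-PCR-amplified and sized by capillary electrophoresis using fluorescent labelling; DMSO defined baseline, with gain and loss of signal both fitted.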
# [8] = biological target: Hepatocyte nuclear factor 6 (Homo sapiens) (UniProt Q9UBC0); assay: ATG_HNF6_CIS: Attagene CIS-FACTORIAL HepG2 Assay for human Hepatocyte Nuclear Factor 6 (HNF6) (AID 2282952); settings: HepG2 Attagene cis-factorial HNF6 reporter transcription; actives raise or lower the signal
# Outline: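 Endogenous factor activity read in transiently transfected HepG2 via promoter-regulated reporter transcripts. RNA harvested 24 h post-dosing, reverse-transcribed, PCR-amplified, FAM-labelled, HpaI-digested and resolved by capillary electrophoresis; fitted in both directions against DMSO.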
# [9] = biological target: Heat shock factor protein 1 (Homo sapiens) (UniProt Q00613); assay: ATG_HSE_CIS: Attagene CIS-FACTORIAL HepG2 Assay for human Heat Shock Transcription Factor 1 (HSE) (AID 2282953); settings: HepG2 HSE cis-reporter, Attagene RNA transcription; actives raise or lower the signal
# Outline: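 Reporter mRNA induction in HepG2 is measured 24 h after dosing, using transiently transfected multiplexed cis-regulated reporter units. Signal comes from capillary electrophoresis of labelled RT-PCR products, with DMSO as negative control.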
# [10] = ATG_MRE_CIS: Attagene CIS-FACTORIAL HepG2 Assay for human Metal Responsive Element (MRE) (AID 2282954); settings: HepG2 MRE cis-reporter transcription, Attagene multiplex; actives raise or lower the signal
# Outline: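 Endogenous MRE-dependent transcription read as reporter mRNA in transiently transfected human HepG2 cells at 24 h. RNA reverse-transcribed, PCR-amplified, labelled and resolved by capillary electrophoresis; gain or loss relative to DMSO.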
# [11] = ATG_PBREM_CIS: Attagene CIS-FACTORIAL HepG2 Assay for human Phenobarbital-responsive Enhancer Module (PBREM) (AID 2282955); settings: HepG2 PBREM cis-reporter, Attagene multiplexed transcription; actives raise or lower the signal
# Outline: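 Transfected liver-derived HepG2 cells exposed 24 h; PBREM reporter transcript quantified via RT-PCR and capillary electrophoresis, with activity in either direction referenced to DMSO.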
# [12] = biological target: Paired box protein Pax-6 (Homo sapiens) (UniProt P26367); assay: ATG_Pax6_CIS: Attagene CIS-FACTORIAL HepG2 Assay for human Paired Box 6 (PAX6) (AID 2282956); settings: HepG2 CIS-FACTORIAL PAX6 reporter transcription, RNA readout; actives raise or lower the signal
# Outline: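 DMSO-referenced bidirectional fits of reporter mRNA fluorescence; HepG2 with transient cis-promoter MRTUs, 24 h post-dose, RT-PCR plus capillary electrophoresis detection.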
# [13] = ATG_PXRE_CIS: Attagene CIS-FACTORIAL HepG2 Assay for human Pregnane X Receptor Element (PXRE) (AID 2282957); settings: HepG2 Attagene CIS-FACTORIAL PXRE reporter, mRNA; actives raise or lower the signal
# Outline: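 Reporter transcripts under endogenous PXR-responsive cis-regulation quantified from total RNA of transfected HepG2 cells 24 h post-dosing, via RT-PCR with fluorescent primer extension and capillary electrophoresis. Gain or loss of signal fitted against DMSO baseline.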
# [14] = ATG_PPRE_CIS: Attagene CIS-FACTORIAL HepG2 Assay for human Peroxisome Proliferator-activated Response Element (PPRE) (AID 2282958); settings: HepG2 PPRE cis-element reporter, Attagene transcription factor profiling; actives raise or lower the signal
# Outline: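 Measured endpoint: PPRE-controlled reporter mRNA, detected by RT-PCR and capillary electrophoresis fluorescence, from transiently transfected HepG2 cells 24 h after dosing. Curves fitted in both directions using DMSO baseline.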
# [15] = ATG_Sox_CIS: Attagene CIS-FACTORIAL HepG2 Assay for human SRY-box transcription factor (SOX) (AID 2282960); settings: HepG2 Attagene cis-factorial SOX reporter, mRNA; actives raise or lower the signal
# Outline: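 Gain- or loss-of-signal endpoint, fitted bidirectionally with DMSO as negative control. Based on reporter mRNA from transfected HepG2 cells harvested 24 h post-treatment and quantified via RT-PCR and capillary electrophoresis.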
# [16] = biological target: Transcription factor Sp1 (Homo sapiens) (UniProt P08047); assay: ATG_Sp1_CIS: Attagene CIS-FACTORIAL HepG2 Assay for human Specificity Protein 1 (Sp1) (AID 2282961); settings: HepG2 Sp1 cis-reporter transcription, actives raise or lower the signal
# Outline: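 Endpoint reflects endogenous Sp1 transcriptional activity, not an exogenous fusion protein: HepG2 cells with transfected cis-regulated reporters, 24 h dosing, RT-PCR/capillary electrophoresis mRNA read-out, DMSO-normalised bidirectional fit.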
# [17] = ATG_SREBP_CIS: Attagene CIS-FACTORIAL HepG2 Assay for human Sterol Regulatory Element Binding (SREBP) (AID 2282962); settings: HepG2 Attagene cis-factorial SREBP reporter, mRNA; actives raise or lower the signal
# Outline: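 In this cis-format assay, HepG2 liver cells express reporters controlled by promoter elements responsive to native transcription factors. Exposure lasts 24 h; reporter mRNA fluorescence from capillary electrophoresis gives the signal, fitted bidirectionally against DMSO.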
# [18] = ATG_TA_CIS: Attagene CIS-FACTORIAL HepG2 Assay for human TA Basal Promoter (AID 2282964); settings: HepG2 Attagene CIS-factorial TA basal promoter reporter; actives raise or lower the signal
# Outline: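 Cis-factorial format in HepG2: reporters report endogenous factors, not chimeric Gal4 fusions. After 24 h treatment, reporter transcripts were measured by RT-PCR-capillary electrophoresis fluorescence, analysed bidirectionally versus DMSO.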
# Chain of Paired box protein Pax-6 (Homo sapiens) (P26367 whole entry, looked up): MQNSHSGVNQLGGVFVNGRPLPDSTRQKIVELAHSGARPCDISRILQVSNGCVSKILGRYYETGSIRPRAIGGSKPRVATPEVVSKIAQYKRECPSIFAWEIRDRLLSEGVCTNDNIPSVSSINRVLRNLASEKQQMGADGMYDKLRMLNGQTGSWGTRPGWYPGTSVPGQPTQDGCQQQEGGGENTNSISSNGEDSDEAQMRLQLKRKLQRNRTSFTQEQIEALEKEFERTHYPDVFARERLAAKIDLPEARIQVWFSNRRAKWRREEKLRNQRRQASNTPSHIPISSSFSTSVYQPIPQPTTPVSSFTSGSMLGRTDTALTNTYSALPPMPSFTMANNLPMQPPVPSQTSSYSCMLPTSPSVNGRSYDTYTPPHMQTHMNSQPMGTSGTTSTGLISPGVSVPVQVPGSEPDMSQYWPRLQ
# Chain of Transcription factor Sp1 (Homo sapiens) (P08047 whole entry, looked up, the tested form may be a part): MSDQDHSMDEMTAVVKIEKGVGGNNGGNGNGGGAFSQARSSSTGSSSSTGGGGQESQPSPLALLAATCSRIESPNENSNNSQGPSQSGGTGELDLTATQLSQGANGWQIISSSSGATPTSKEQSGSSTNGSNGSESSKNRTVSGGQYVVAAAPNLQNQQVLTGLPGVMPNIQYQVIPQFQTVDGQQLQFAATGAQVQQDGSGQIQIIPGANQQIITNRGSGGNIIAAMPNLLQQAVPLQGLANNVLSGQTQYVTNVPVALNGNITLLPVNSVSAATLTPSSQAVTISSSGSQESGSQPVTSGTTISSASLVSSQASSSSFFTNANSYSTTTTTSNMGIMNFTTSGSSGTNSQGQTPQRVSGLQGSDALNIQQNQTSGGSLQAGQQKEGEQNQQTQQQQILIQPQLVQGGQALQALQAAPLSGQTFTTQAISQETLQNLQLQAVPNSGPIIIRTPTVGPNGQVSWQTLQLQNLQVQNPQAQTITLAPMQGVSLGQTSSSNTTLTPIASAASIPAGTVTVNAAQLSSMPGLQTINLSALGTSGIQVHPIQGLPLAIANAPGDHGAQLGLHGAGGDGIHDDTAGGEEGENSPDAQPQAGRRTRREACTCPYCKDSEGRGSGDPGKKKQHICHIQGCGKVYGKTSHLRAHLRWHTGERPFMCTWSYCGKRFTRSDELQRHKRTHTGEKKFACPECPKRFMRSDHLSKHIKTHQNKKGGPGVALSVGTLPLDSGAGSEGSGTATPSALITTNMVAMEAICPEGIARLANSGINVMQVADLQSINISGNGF
# Chain of Hypoxia-inducible factor 1-alpha (Homo sapiens) (Q16665 whole entry, looked up): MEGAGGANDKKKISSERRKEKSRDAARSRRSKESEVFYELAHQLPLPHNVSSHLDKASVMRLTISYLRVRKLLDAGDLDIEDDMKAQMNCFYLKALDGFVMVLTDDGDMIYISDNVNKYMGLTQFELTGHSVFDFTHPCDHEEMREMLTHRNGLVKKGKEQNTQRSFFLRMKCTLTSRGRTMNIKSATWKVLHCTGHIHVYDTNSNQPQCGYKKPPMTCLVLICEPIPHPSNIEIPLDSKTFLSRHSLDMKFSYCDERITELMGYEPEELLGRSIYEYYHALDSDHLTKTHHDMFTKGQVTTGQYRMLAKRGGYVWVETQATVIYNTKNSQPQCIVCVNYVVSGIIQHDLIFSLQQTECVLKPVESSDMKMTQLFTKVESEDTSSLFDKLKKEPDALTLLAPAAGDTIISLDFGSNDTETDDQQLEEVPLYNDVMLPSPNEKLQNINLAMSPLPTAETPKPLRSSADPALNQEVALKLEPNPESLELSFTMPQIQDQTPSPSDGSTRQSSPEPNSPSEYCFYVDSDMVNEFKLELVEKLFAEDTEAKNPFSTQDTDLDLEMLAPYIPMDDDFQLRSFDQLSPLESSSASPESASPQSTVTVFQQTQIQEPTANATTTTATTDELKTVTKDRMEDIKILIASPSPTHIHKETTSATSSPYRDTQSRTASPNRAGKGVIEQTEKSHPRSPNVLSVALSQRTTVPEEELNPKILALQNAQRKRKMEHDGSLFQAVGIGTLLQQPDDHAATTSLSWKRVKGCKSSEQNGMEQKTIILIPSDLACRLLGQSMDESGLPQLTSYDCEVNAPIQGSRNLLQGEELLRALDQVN
# Chain of Bile acid receptor (Homo sapiens) (Q96RI1 whole entry, looked up): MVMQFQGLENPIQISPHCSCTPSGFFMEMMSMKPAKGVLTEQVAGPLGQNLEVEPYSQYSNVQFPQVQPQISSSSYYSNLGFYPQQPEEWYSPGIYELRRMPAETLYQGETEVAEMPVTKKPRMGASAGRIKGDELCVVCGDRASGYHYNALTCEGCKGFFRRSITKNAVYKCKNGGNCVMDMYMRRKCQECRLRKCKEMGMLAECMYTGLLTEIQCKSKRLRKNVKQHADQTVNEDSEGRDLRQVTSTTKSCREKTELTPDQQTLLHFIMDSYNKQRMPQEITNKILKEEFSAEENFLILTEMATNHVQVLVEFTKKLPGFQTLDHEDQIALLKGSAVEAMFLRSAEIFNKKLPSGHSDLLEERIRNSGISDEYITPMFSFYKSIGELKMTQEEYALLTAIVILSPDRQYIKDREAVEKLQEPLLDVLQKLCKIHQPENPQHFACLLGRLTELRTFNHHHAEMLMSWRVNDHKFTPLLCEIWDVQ
# Chain of Hepatocyte nuclear factor 6 (Homo sapiens) (Q9UBC0 whole entry, looked up): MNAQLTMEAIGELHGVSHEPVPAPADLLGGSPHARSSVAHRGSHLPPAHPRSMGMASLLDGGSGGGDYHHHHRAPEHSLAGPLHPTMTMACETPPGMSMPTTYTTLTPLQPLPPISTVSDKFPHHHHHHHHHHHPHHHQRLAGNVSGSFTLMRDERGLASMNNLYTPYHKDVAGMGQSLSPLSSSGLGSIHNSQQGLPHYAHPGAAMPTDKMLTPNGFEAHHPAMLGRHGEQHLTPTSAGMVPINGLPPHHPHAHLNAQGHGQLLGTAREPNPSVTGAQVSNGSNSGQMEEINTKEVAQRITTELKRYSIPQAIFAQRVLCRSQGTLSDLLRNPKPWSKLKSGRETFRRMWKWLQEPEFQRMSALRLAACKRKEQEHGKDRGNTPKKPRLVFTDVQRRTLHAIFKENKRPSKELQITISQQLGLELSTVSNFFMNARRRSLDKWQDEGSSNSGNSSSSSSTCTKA
# Chain of Heat shock factor protein 1 (Homo sapiens) (Q00613 whole entry, looked up): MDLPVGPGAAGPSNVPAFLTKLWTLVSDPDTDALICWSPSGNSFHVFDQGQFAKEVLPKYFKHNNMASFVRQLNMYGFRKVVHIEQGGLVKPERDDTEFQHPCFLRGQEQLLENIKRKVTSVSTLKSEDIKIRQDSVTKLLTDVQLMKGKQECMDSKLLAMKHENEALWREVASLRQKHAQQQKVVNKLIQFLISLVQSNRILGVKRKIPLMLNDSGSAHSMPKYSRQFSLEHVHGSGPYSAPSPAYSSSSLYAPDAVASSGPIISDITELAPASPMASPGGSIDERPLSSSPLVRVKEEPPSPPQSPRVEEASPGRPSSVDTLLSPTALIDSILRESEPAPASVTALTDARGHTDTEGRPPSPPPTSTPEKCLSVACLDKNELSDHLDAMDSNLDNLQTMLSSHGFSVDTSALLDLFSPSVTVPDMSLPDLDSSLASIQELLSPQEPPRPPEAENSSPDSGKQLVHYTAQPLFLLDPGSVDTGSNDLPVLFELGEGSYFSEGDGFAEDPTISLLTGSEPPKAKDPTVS
structure (smiles),measurement,setting,value
Cc1cc(C)nc(NC(=O)NS(=O)(=O)c2ccccc2C(=O)OC2COC2)n1,outcome,[1],inactive
same,outcome,[2],inactive
same,outcome,[3],inactive
same,outcome,[4],inactive
same,outcome,[5],inactive
same,outcome,[6],inactive
same,outcome,[7],inactive
same,outcome,[8],inactive
same,AC50,[9],76.2 µM (active)
same,AC50,[10],80.5 µM (active)
same,outcome,[11],inactive
same,outcome,[12],inactive
same,outcome,[13],inactive
same,outcome,[14],inactive
same,outcome,[15],inactive
same,outcome,[16],inactive
same,AC50,[17],81.9 µM (active)
same,outcome,[18],inactive
CCc1ccc(C(=O)NN(C(=O)c2cc(C)cc(C)c2)C(C)(C)C)cc1,outcome,[1],inactive
same,outcome,[2],inactive
same,outcome,[3],inactive
same,outcome,[4],inactive
same,outcome,[5],inactive
same,outcome,[6],inactive
same,outcome,[7],inactive
same,outcome,[8],inactive
same,outcome,[9],inactive
same,AC50,[10],18.2 µM (active)
same,outcome,[11],inactive
same,outcome,[12],inactive
same,AC50,[13],1.28 µM (active)
same,outcome,[14],inactive
same,outcome,[15],inactive
same,outcome,[16],inactive
same,outcome,[17],inactive
same,outcome,[18],inactive
COC(=O)c1ccccc1S(=O)(=O)NC(=O)N(C)c1nc(C)nc(OC)n1,outcome,[1],inactive
same,outcome,[2],inactive
same,outcome,[3],inactive
same,outcome,[4],inactive
same,outcome,[5],inactive
same,outcome,[6],inactive
same,outcome,[7],inactive
same,outcome,[8],inactive
same,outcome,[9],inactive
same,outcome,[10],inactive
same,outcome,[11],inactive
same,outcome,[12],inactive
same,AC50,[13],64.7 µM (active)
same,outcome,[14],inactive
same,outcome,[15],inactive
same,outcome,[16],inactive
same,outcome,[17],inactive
same,outcome,[18],inactive
CCN(CC)C(=O)SCc1ccc(Cl)cc1,outcome,[1],inactive
same,outcome,[2],inactive
same,outcome,[3],inactive
same,outcome,[4],inactive
same,outcome,[5],inactive
same,outcome,[6],inactive
same,outcome,[7],inactive
same,outcome,[8],inactive
same,outcome,[9],inactive
same,AC50,[10],65.9 µM (active)
same,outcome,[12],inactive
same,AC50,[13],4.49 µM (active)
same,outcome,[15],inactive
same,outcome,[16],inactive
same,outcome,[17],inactive
same,outcome,[18],inactive
CC1(c2ccc(Oc3ccccc3)cc2)OC(=O)N(Nc2ccccc2)C1=O (stereo unspecified),outcome,[1],inactive
same,outcome,[2],inactive
same,outcome,[3],inactive
same,outcome,[4],inactive
same,outcome,[5],inactive
same,outcome,[6],inactive
same,outcome,[7],inactive
same,outcome,[8],inactive
same,outcome,[9],inactive
same,outcome,[10],inactive
same,outcome,[11],inactive
same,outcome,[12],inactive
same,AC50,[13],2.24 µM (active)
same,AC50,[14],1.21 µM (active)
same,outcome,[15],inactive
same,outcome,[16],inactive
same,outcome,[17],inactive
same,outcome,[18],inactive
CCC(C)(C)C(=O)OC1=C(c2ccc(Cl)cc2Cl)C(=O)OC12CCCCC2,outcome,[1],inactive
same,outcome,[2],inactive
same,outcome,[3],inactive
same,outcome,[4],inactive
same,outcome,[5],inactive
same,outcome,[6],inactive
same,outcome,[7],inactive
same,outcome,[8],inactive
same,outcome,[9],inactive
same,outcome,[10],inactive
same,outcome,[11],inactive
same,outcome,[12],inactive
same,outcome,[13],inactive
same,outcome,[14],inactive
same,outcome,[15],inactive
same,outcome,[16],inactive
same,outcome,[17],inactive
same,outcome,[18],inactive
